PubChem BioAssay AID1159580 (chemical genetic matrix, 2015)
“And” between values parts separate entries of the source, which are not always exact repeats. Equal entries are not always repeated. The campaign covered roughly 5,500 compounds. About 2,000 (36%) were called active. Inconclusive results (about 18%) are left out. Cut-off read from the data, not from the text of the source: active = normalized growth mostly below about 0.91 (no sharp cut-off); inconclusive = no clear call, values can overlap the other calls; inactive = mostly above about 0.92. The list shows a part of the results.

Assay: chemical genetic growth profiling, strain panel (AID 1159580);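 note: tested at 20 µM; growth read once vehicle control cultures reached saturation at 30 °C; 1 = growth at the plate median or of vehicle wells; lower values mean less growth of the strain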
Conditions: S. cerevisiae deletion strains, growth OD

Measured: normalized growth

Nc1ccc(S(=O)(=O)Nc2ncccn2)cc1
inactive: locus YAL013W, strain DEP1, hits give low values 0.982 | locus YAL021C, strain ccr4, hits give low values 0.968 | locus YAL026C, strain drs2, hits give low values 0.986 | locus YAL030W, strain snc1, hits give low values 0.994 | locus YBL061C, strain skt5, hits give low values 0.985 | locus YBR009C, strain hhf1, hits give low values 0.986 | locus YBR021W, strain FUR4, hits give low values 0.992 | locus YBR023C, strain chs3, hits give low values 0.993 | locus YBR171W, strain sec66, hits give low values 0.973 | locus YBR229C, strain ROT2, hits give low values 0.96 | locus YBR231C, strain swc5, hits give low values 1.02 | locus YBR279W, strain paf1, hits give low values 0.995 | locus YCL011C, strain gbp2, hits give low values 0.957 | locus YCL016C, strain dcc1, hits give low values 1.01 | locus YCL029C, strain bik1, hits give low values 0.991 | locus YCL069W, strain vba3, hits give low values 0.954 | locus YCR088W, strain abp1, hits give low values 0.976 | locus YDL005C, strain med2, hits give low values 0.985 | locus YDL035C, strain GPR1, hits give low values 0.979 | locus YDL040C, strain nat1, hits give low values 0.971 | locus YDL074C, strain BRE1, hits give low values 0.969 | locus YDL101C, strain DUN1, hits give low values 0.981 | locus YDL134C, strain PPH21, hits give low values 0.999 | locus YDL185W, strain tfp1, hits give low values 0.988 | locus YDL192W, strain arf1, hits give low values 1 | locus YDR001C, strain nth1, hits give low values 0.965 | locus YDR069C, strain doa4, hits give low values 0.97 | locus YDR101C, strain arx1, hits give low values 1.01 | locus YDR137W, strain rgp1, hits give low values 0.964 | locus YDR150W, strain NUM1, hits give low values 0.985 | locus YDR159W, strain sac3, hits give low values 0.955 | locus YDR162C, strain NBP2, hits give low values 0.996 | locus YDR195W, strain ref2 0.956 | locus YDR297W, strain sur2, hits give low values 0.975 | locus YDR318W, strain mcm21, hits give low values 1 | locus YDR334W, strain swr1, hits give low values 0.935 | locus YDR335W, strain msn5, hits give low values 0.988 | locus YDR388W, hits give low values 0.994 | locus YDR392W, strain spt3, hits give low values 1 | locus YDR502C, strain sam2, hits give low values 1.01 | locus YEL003W, strain gim4, hits give low values 0.991 | locus YEL037C, strain rad23, hits give low values 0.967 | locus YEL061C, strain CIN8 (second series), hits give low values 0.967 | locus YEL061C, strain CIN8, hits give low values 0.988 | locus YER015W, strain faa2, hits give low values 0.994 | locus YER016W, strain bim1, hits give low values 0.968 | locus YER110C, hits give low values 0.968 | locus YER111C, strain swi4, hits give low values 1 | locus YER155C, strain BEM2 (second series), hits give low values 0.989 | locus YER155C, strain BEM2, hits give low values 0.991 | locus YER167W, strain BCK2, hits give low values 0.99 | locus YFR010W, strain ubp6, hits give low values 0.941 | locus YGL078C, strain dbp3, hits give low values 1 | locus YGL086W, strain mad1, hits give low values 0.997 | locus YGL167C, strain pmr1, hits give low values 0.976 | locus YGL173C, strain kem1, hits give low values 0.994 | locus YGL227W, strain vid30, hits give low values 0.995 | locus YGL240W, strain doc1, hits give low values 0.986 | locus YGL248W, strain PDE1, hits give low values 0.978 | locus YGL253W, strain hxk2, hits give low values 0.923 | locus YGR078C, strain PAC10, hits give low values 0.986 | locus YGR135W, strain pre9, hits give low values 0.997 | locus YGR252W, strain gcn5, hits give low values 0.957 | locus YHR013C, strain ard1, hits give low values 0.984 | locus YHR027C, strain rpn1, hits give low values 0.988 | locus YHR030C, strain SLT2, hits give low values 0.999 and 0.97 | locus YHR079C, strain IRE1 (second series), hits give low values 1 | locus YHR079C, strain IRE1, hits give low values 0.979 | locus YHR094C, strain hxt1, hits give low values 0.994 | locus YHR129C, strain ARP1, hits give low values 0.987 | locus YHR142W, strain chs7, hits give low values 0.984 | locus YHR200W, strain rpn10, hits give low values 0.992 | locus YIL066C, strain RNR3, hits give low values 0.984 | locus YIL073C, strain SPO22, hits give low values 1.02 | locus YIL125W, strain kgd1, hits give low values 0.995 | locus YIR030C, strain dcg1, hits give low values 0.997 | locus YJL092W, strain hpr5, hits give low values 0.974 | locus YJL095W, strain BCK1 (second series), hits give low values 0.995 | locus YJL095W, strain BCK1, hits give low values 0.994 and 0.979 | locus YJL115W, strain asf1, hits give low values 0.97 | locus YJL129C, strain trk1, hits give low values 0.984 | locus YJL134W, strain LCB3, hits give low values 0.993 | locus YJL154C, strain vps35, hits give low values 0.969 | locus YJL164C, strain tpk1, hits give low values 0.992 | locus YJL166W, strain qcr8, hits give low values 0.936 | locus YJL168C, strain set2, hits give low values 0.992 | locus YJL187C, strain SWE1 (second series), hits give low values 0.986 | locus YJL187C, strain SWE1, hits give low values 0.974 | locus YJR043C, strain POL32, hits give low values 1.01
